Screens as filed in PubChem.
Compounds with a hit are over-represented: about 3.6% of the library has one in this group of screens.
mHTT CaM bind: inhibitors of human mutant huntingtin-calmodulin interaction; AlphaScreen His-mHTT/GST-CaM binding, luminescence; hit rate 3.6% among 190,000; inhibition, % at 15 µM; P42858
Pf apPOL block: Pf-apPOL DNA polymerase inhibition; hit rate 0.25% among 210,000; inhibition, % at 10 µM; Recombinant Pf-apPOL, molecular beacon fluorescence, 1.5 h
Each line names hits and unclear results; the compound was inactive in the other large screens; ! = not confirmed by another sample. Rule as the data show it: active = inhibition above about 50%; inactive = the rest.

O=C(Cn1cnc([N+](=O)[O-])n1)Nc1cc(Sc2ccc(Br)cc2)cc([N+](=O)[O-])c1	none
Cc1cccc(COC[C@H](Cc2ccccc2)N2CCN(C(=O)c3ccc(C(F)(F)F)cc3)CCC2=O)c1	mHTT CaM bind 98.6
CCCCOc1ccc(S(=O)(=O)NCc2ccc3c(c2)OCO3)cc1	none
CC(=O)Nc1nc(C)c(-c2csc(Nc3ccc(C(=O)O)cc3)n2)s1	none
COc1ccc(Br)cc1C1Nc2ccc3ncccc3c2C2=C1C(=O)CC(C)(C)C2 (configuration not stated)	mHTT CaM bind 53
O=C(NCCc1c[nH]c2ccccc12)C1CCN(c2ccncc2)CC1	none
Cc1sc2nc(C)n(Cc3csc(-c4ccc(Cl)cc4)n3)c(=O)c2c1C	none
CCCC1CCC(C2=N/C(=C/c3ccc(OC)cc3OC)C(=O)O2)CC1 (configuration not stated)	none
NCCN1C(=O)S/C(=C\c2ccc(F)c(Oc3ccccc3)c2)C1=O	mHTT CaM bind 71.0
Cc1nnc(N2C(=O)C(O)=C(C(=O)c3cccs3)C2c2ccc(Cl)c(Cl)c2)s1 (configuration not stated)	mHTT CaM bind 92.0
CCN(Cc1ccccc1)S(=O)(=O)c1ccc(C(=O)Nc2nnc(C)o2)cc1	mHTT CaM bind 74
Cc1onc(-c2ccccc2Cl)c1C(=O)NNC(=O)c1cc2c(s1)-c1ccccc1CC2	none (no result: mHTT CaM bind)
O=C(Nc1ccc2c(c1)CCC2)N1CCC2(C1)Nc1cccnc1NC2=NC1CCCC1 (configuration not stated)	none
COc1cc(C=C2SC(=S)N(c3ccc(C(=O)O)c(O)c3)C2=O)cc(OC)c1OC	none
CC(=O)N1CCN(C2=Nc3ccccc3Oc3ccccc32)CC1	none
CC1=CN2C3=C(C(=O)CCC3)C3(OC2C=C1)C(=O)c1ccccc1C3=O (configuration not stated)	none (no result: Pf apPOL block)
CCC(=O)Oc1ccc2c(c1)OC(=Cc1ccc(C)o1)C2=O	none
COc1cccc(C(=O)NCCC2CCN(C(=O)c3ccc(C)cc3)CC2)c1	none
O=C(Nc1ccccc1Br)N1CC2CCCN2c2ccccc21 (configuration not stated)	mHTT CaM bind 74
COc1cc(/C=C(\C#N)c2nc3ccccc3s2)cc(OC)c1OC	none
Cn1c(CSc2nc3ccccc3c(=O)[nH]2)nc2ccccc21	none
Cc1ccccc1N1C(=O)C2C3C=CC(O3)C2C1=O (configuration not stated)	none
CC1=C(C(=O)Nc2ccc(Cl)c(Cl)c2)C2(CCCCC2)OC1=O	none
Cc1nc(-c2ccc([N+](=O)[O-])cc2)cs1	none
COCCCNC(=O)c1cc(-c2ccccc2)nc2ccccc12	none
O=C(Nc1cc(Br)ccc1O)C1CC(c2ccc(F)cc2)=NO1 (configuration not stated)	none
COc1ccc(-c2csc(Nc3ccccc3)[n+]2CC(O)c2ccc([N+](=O)[O-])cc2)cc1 (configuration not stated)	mHTT CaM bind 66
CC(C)c1ccc(C2Nc3ccc4ncccc4c3C3=C2C(=O)CCC3)cc1 (configuration not stated)	mHTT CaM bind 65
CCOc1ccccc1C(=O)N1CCN(c2ccc(Cl)cc2)CC1	none
C=CCOc1ccc(S(=O)(=O)c2ccc(OCC=C)cc2)cc1	none
CCN1c2cc(Cl)ccc2C(=O)NC12CCN(C(=O)NCc1ccc(C)cc1)CC2	none
COc1ccc2cccc(NC(=O)c3c[nH]c4ccccc34)c2n1	mHTT CaM bind 58
CC(Oc1ccccc1)C(=O)N1CCC(n2nc(-c3ccsc3)ccc2=O)CC1 (configuration not stated)	mHTT CaM bind 71
CCCCN(C)C(=O)c1cc2cc3cc(OC)ccc3nc2s1	none
Cc1ccc(C2=NN(C(=O)CN3CCOCC3)C(c3ccccc3Cl)C2)cc1 (configuration not stated)	none
CC(C)n1cnnc1C1CCCN(C(=O)c2ccsc2)C1 (configuration not stated)	none
N#Cc1c(SCC(=O)NC2CC2)sc2c(O)cc(=O)[nH]c12	none (no result: Pf apPOL block)
CCN(CCCNC(=O)c1c(C)cc(=O)oc1C)c1cccc(C)c1	mHTT CaM bind 64
O=C(c1nsnc1-c1ccccc1O)N1CCCC1	none
O=[N+]([O-])c1cc(F)c(N2CCCC2)cc1N1CCCC1	mHTT CaM bind 59
CC(C)C(=O)N1CCc2ccc(NS(=O)(=O)Cc3ccc(Cl)cc3)cc2C1	Pf apPOL block 94
O=C(Nc1ccccc1NC(=O)c1ccco1)c1ccco1	none
c1ccc2c(N3CCOCC3)nc(-c3ccncc3)nc2c1	mHTT CaM bind 61!
COc1ccc(-c2c(C)oc3cc(OS(C)(=O)=O)ccc3c2=O)cc1OC	none
CCOC(=O)N1CCc2nc(NC(=O)c3sc4ccccc4c3Cl)sc2C1	mHTT CaM bind 53
O=c1[nH]cc(C(F)(F)F)cc1Cl	none (no result: mHTT CaM bind)
Cn1nc(C(=O)NCc2ccc(F)cc2)c2c1CCN(C(=O)C1CCCC1)C2	mHTT CaM bind 77
O=C(NCC1CCN(C2CCCC2)CC1)NC12CC3CC(CC(C3)C1)C2	none
Cc1ccc(S(=O)(=O)N=C2NC(=O)/C(=C/c3ccccn3)S2)cc1	none
CS(=O)(=O)c1ccc2nc(NC(=O)/C=C/c3ccccc3Cl)sc2c1	mHTT CaM bind 75
CN1CCN(c2ncncc2N2CCC(C(=O)NCc3ccc(Cl)cc3)CC2)CC1	mHTT CaM bind 98
COc1ccc(Nc2nc(Cl)nc(Nc3ccc(OC)c(OC)c3)n2)cc1OC	none
O=C(Nc1cccc(F)c1)N1CCC2(CC1)Nc1cccnc1NC2=NCc1ccccc1	mHTT CaM bind 99
Cn1c(=O)c(NCCc2ccc(Cl)cc2)nc2ccncc21	none
CCCc1nc2c(c(=O)n1CC(=O)NCc1ccc(F)cc1)CCN(Cc1ccccc1)C2	none
Cn1nc(C(=O)NCc2ccccc2)c2c1CCN(C(=O)C1CCC1)C2	none
N=C1S/C(=C\c2ccc(-c3ccc4c(c3)COC4=O)o2)C(=O)N1c1nccs1	none
N=C1NC(=O)/C(=C/c2ccccc2Br)S1	none
O=C(c1ccc(Cl)c(Cl)c1)N1CCC(=O)N([C@H](COCc2ccc(Cl)cc2)Cc2ccccc2)CC1	mHTT CaM bind 100.0
O=S1(=O)CCCCN1S(=O)(=O)c1ccccc1	none
Cc1cc2[nH]c(C(=O)Nc3ccc(F)c(C)c3)c(CN3CCOCC3)c2s1	none
COc1ccccc1C1CC(c2cc(Cl)ccc2O)=NN1 (configuration not stated)	none
Cc1ccc(Cl)cc1-c1ccc(/C=C/[N+](=O)[O-])o1	mHTT CaM bind 77
O=C(NCc1n[nH]c(=O)c2ccccc12)c1cccc2ccccc12	none
COCCNC(=O)c1nn(-c2ccccc2OC)c(=O)c2ccccc12	none
COCc1nnc(SCC(=O)Nc2cccc(Cl)c2C)n1-c1ccccc1	none
